Bioassay records: PubChem, National Center for Advancing Translational Sciences (NCATS)
Sampled rows, rich in hits. Any-hit rate of the full collection: about 9.2%.
FLuc modulator = counter-screen for miR-21 project: firefly luciferase inhibitors or activators; P08659; purified FLuc, Km substrates, luminescence inhibition; Potency, µM (doses to about 57.5 µM), for the others: top-dose activity change, negative = inhibition, most hits filed as inhibitors; 360,000 compounds, 6.9% hits; AID 588342;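 also: plate controls were vehicle for no effect and reference inhibitor for full effect; nearly all actives have a fitted effect of over 55% in size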
Target sequence (P08659 whole entry, looked up): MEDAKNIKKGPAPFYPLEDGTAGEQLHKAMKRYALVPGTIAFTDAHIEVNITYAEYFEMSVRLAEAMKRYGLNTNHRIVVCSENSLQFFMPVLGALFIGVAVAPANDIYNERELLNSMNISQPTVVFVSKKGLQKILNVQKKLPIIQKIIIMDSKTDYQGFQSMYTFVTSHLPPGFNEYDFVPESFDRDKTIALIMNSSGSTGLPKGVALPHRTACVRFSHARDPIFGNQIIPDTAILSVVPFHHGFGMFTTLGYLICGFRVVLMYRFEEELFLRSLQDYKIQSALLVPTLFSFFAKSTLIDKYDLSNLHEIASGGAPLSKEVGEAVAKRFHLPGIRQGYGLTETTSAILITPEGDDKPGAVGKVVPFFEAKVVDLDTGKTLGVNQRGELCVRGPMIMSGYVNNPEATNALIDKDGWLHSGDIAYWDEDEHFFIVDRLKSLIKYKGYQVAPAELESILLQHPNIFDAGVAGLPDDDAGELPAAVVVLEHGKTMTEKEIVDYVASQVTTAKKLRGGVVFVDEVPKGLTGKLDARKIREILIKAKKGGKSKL
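Purified P. pyralis luciferase (10nM final) with 10uM D-luciferin and 10uM ATP (Km levels) in 50mM Tris acetate pH 7.5, 10mM Mg acetate, 0.01% Tween-20, 0.05% BSA; qHTS 6-point titration, ~60 µM downward; luminescence read.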
SMN2 splice enh = enhancers of SMN2 splice variant expression. AID 1458. Potency, µM (titrated, usually from 46.1 µM), without a hit: at the top dose activity change, positive = activation, actives largely listed as activators. 210,000 compounds, 2.8% hits. HEK293 SMN2-luciferase splicing reporter, luminescence, 30-36 h; also: % of control where 0% means no effect; nearly all actives have a fitted effect of over 55% in size
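qHTS luciferase splicing reporter: luminescence rises when SMN2 exon 7 is included in transfected HEK293 cells. Compound exposure lasted 30-36 h at 37C, with 4.5 mM final sodium butyrate as control, followed by a ONE-Glo read.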
NPC1 prom act = activators of NPC1 promoter; Huh7 NPC1 promoter luciferase reporter, 24 h; Potency, µM (series often up to 9.22 µM), for the others: at the top dose activation, actives largely listed as activators; 320,000 compounds, 2.4% hits; AID 485313; also: % of control where 0% means no effect; nearly all actives have a fitted effect of over 60% in size
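Luminescence read-out of NPC1 promoter-driven luciferase in stably transfected Huh7 cells; compounds delivered in DMSO and left 24 h at 37C, 5% CO2, qHTS titration format.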
Rab9 prom act = activators of Rab9 promoter | Huh7 Rab9 promoter-luciferase reporter, luminescence, 24 h | Potency, µM (titrated, usually from 9.22 µM), for the others: top-dose activation, negative = inhibition, most hits filed as activators | 320,000 compounds, 2.8% hits | AID 485297; also: % of control where 0% means no effect; nearly all actives have a fitted effect of over 60% in size
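Cell-based reporter: Huh7 stable for Rab9 promoter-driven luciferase, plated in reduced-serum medium with 10% FBS at 1500 cells/well, compound-treated 24 h at 37 °C, luminescence read after 10 min reagent.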
ELG1 DNA repair = ELG1-dependent DNA repair inhibition; AID 504467; HEK293T ELG1-luciferase reporter, luminescence, 16 h; DNA damage induced by 5-fluorouridine; Potency, µM (top dose mostly 46.1 µM), for inactives: at the highest dose activity change, negative = inhibition, usual class: inhibitors; 330,000 compounds, 2.3% hits; also: % is scaled to controls: 0 for no effect and ±100 for the full control effect; nearly all actives have a fitted effect of over 55% in size
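Overnight (16 hr) co-exposure of 2,000 cells/well to 5-fluorouridine and compound at 37 °C preceded detection. Luciferase was quantified via ONE-Glo luminescence; loss of signal denotes inhibition.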
ELG1 genotoxic = induces genotoxicity in HEK293T cells with luciferase-tagged ELG1; HEK293T ELG1-luciferase reporter, luminescence, 16 h; Potency, µM (doses to about 46 µM), for the others: top-dose activity change, positive = activation, most hits filed as activators; 330,000 compounds, 1.3% hits; also: % of control where 0% means no effect; nearly all actives have a fitted effect of over 60% in size
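Step 1: seed 2,000 HEK293T ELG1-luciferase cells per well. Step 2: add compound or DMSO, incubate 16 hr at 37 °C. Step 3: ONE-Glo, 30 min at room temperature, read luminescence.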
Active calls of the source: *; ? = inconclusive; nt = not tested or not shown; [ ] = remark or other dose. Calls follow the shape of the dose curve; as a rule, active = well fitted curve in the direction sought with a large enough effect; inconclusive = small, poorly fitted or top-dose-only effect, or another doubt; inactive = no such curve, though single readings can be large; an effect the other way counts as inactive or inconclusive. Potency is read from the fitted curve at half-maximal effect.

SMILES | FLuc modulator | SMN2 splice enh | NPC1 prom act | Rab9 prom act | ELG1 DNA repair | ELG1 genotoxic
Cn1c2ccccc2c2cc(/C=N/NC(=O)c3ccccc3F)ccc21 | 7.6µM* | nt | -10% | 13% | 23µM* | -11%
COc1ccccc1CNC(=O)CSc1nnc2c(n1)[nH]c1ccc(F)cc12 | 1% | nt | -2% | -4% | 9% | -1%
Cc1ccc(Cn2cc(C(=O)c3ccc(F)cc3)c(=O)c3cc4c(cc32)OCO4)cc1 | -4% | 0% | nt | nt | nt | nt
Cc1ccc2c(c1)sc1ncc(NC(=O)c3ccc(F)cc3)c(=O)n12 | -5% | -13% | -4% | -1% | ? | 5%
CCc1c(C)nc2cc(-c3ccccc3)[nH]n2c1=O | 11µM* | nt | 3.2µM* | ? | ? | ?
COc1ccc(N=Cc2c(O)ccc3ccccc23)cc1 | 13µM* | nt | -2% | -3% | 5% | -10%
O=[N+]([O-])c1ccc(NC(=S)NCc2ccc(F)cc2)cc1 | -5% | nt | 1% | -3% | ? | 1%
Nc1nc(Nc2ccccc2F)nc(N2CCOCC2)c1[N+](=O)[O-] | -6% | nt | 2% | 6% | 0% | -1%
Cc1cccc(-n2c(CCCN3C(=O)c4ccccc4C3=O)nc3ccccc3c2=O)n1 | 7% | 0% | -2% | 14% | 0% | 23µM*
Cn1c(=O)c2c(nc(N/N=C/c3cccs3)n2Cc2ccccc2)n(C)c1=O | -13% | -55% | -7% | -11% | 6.5µM* | 0%
CCCCC(NC(=O)Cc1c(C)c2cc3c4c(oc3cc2oc1=O)CCCC4)C(=O)O (stereo not given) | 19µM* | nt | -1% | 6% | 20% | 2%
CCC(C)(C)C | nt | 2% | nt | nt | nt | nt
Cc1ccc(C(=O)Nc2nc(-c3cc(Cl)sc3Cl)cs2)cc1 | 9.5µM* | -69% | -1% | -11% | 9.2µM* | 6%
O=C1[C@H]2[C@H]3C=C[C@@H](C4[C@H]3[C@@H]3C(=O)N(CN5CCSCC5)C(=O)[C@H]43)[C@H]2C(=O)N1CN1CCSCC1 (stereo not given in full) | nt | -19%[9.22 µM] | nt | nt | nt | nt
CCOC(=O)c1cc(NC(=O)c2ccoc2C)cc(C(=O)OCC)c1 | ? | -16% | 0% | -2% | 9.2µM* | -11%
Cc1ccc(-n2cnc3cc(C(=O)NC4CCCCCC4)ccc32)cc1Cl | -2% | nt | nt | nt | nt | nt
O=C(CSc1ccc(Cl)cc1)Nc1cccc(-c2nc3ccccc3[nH]2)c1 | -7% | 2.8µM* | 16% | ? | ? | 20%
CCCCn1cnc2cc(NCc3ccccc3Cl)ccc21 | 24µM* | 18% | nt | nt | nt | nt
O=C(N/N=C/C(Br)=C\c1ccccc1)c1ccc2nc[nH]c2c1 | 12µM* | ? | 2% | 1% | ? | 11%
CCOc1ccc(CNC(=O)c2cnc3c(C)cccn3c2=O)cc1 | 1% | nt | nt | nt | nt | nt
CCc1nnc(NS(=O)(=O)c2ccc(N/C=C\C(=O)c3ccc(F)cc3)cc2)s1 | 19µM* | -1% | 3% | -3% | -6% | 0%
CCN(CC)S(=O)(=O)c1ccc(C)c(NC(=O)COC(=O)CN2C(=O)NC(C)(C)C2=O)c1 | -2% | nt | -4% | -3% | 8% | -2%
Cc1ccc(C(=O)O/N=C(\N)c2ccc(Br)cc2)cc1C | ? | -11% | 13% | 18% | ? | 16µM*
O=C(NC1CCS(=O)(=O)C1)c1ccc(N2CCCCC2)c([N+](=O)[O-])c1 (stereo not given) | 3% | nt | -1% | 0% | -6% | 1%
C=CCn1c(=S)[nH]c2ccc(Br)cc2c1=O | 2% | -7% | 0% | -4% | ? | -14%
SMILES | FLuc modulator | SMN2 splice enh | NPC1 prom act | Rab9 prom act | ELG1 DNA repair | ELG1 genotoxic
O=C(Nc1ccc(Cl)cc1)c1ccc(CN2CCc3ccccc3C2)cc1 | 1% | nt | -25% | -25% | ? | -3%
Cc1ccc(CCNC(=O)Cn2ncc3c(=O)oc4ccccc4c32)cc1 | -7% | 8% | nt | nt | nt | nt
FC(F)(F)c1cnc(N2CCCN(C(=S)Nc3ccccc3)CC2)c(Cl)c1 | -2% | nt | -18% | -29% | 1% | -1%
Cc1ccccc1OCC(=O)OCC(=O)NCc1ccccc1Cl | nt | nt | nt | nt | 16% | 0%
O=C(Nc1ccc2c(c1)OCCO2)c1cc(F)c(F)cc1Cl | 12µM* | nt | 2.2µM* | 2.5µM* | ? | ?
CC(=O)NCCN=Cc1sc2ccccc2c1O | ? | -3% | 3% | -1% | ? | 3%
CCCOc1ccccc1-c1nc2c([nH]1)c(=O)[nH]c(=O)n2C | 7% | 28µM* | -1% | -1% | 13% | ?
CCCCC(=O)Nc1ccc(C(=O)Nc2nc(CC(=O)OCC)cs2)cc1 | 19µM* | -12% | -3% | -4% | -25% | -1%
COc1ccc(-n2ncc(N(C)n3cccc3)c(Cl)c2=O)cc1 | 4.8µM* | nt | 1.3µM* | 0.56µM* | ? | ?
CC(C)(C)C1CCC(=NNc2nc3ccccc3[nH]2)CC1 (stereo not given) | 13µM* | 29% | 2% | 17% | -1% | 0%
NC(=S)N/N=C1\CC(c2ccc3c(c2)OCCO3)Oc2ccc(F)cc21 (stereo not given) | ? | nt | -3% | -1% | -15% | -6%
O=C(NCc1cccc(Cl)c1)c1cnn2c1NC(c1ccco1)CC2C(F)(F)F (stereo not given) | 3% | -4% | -6% | 0% | ? | -12%
Cc1ccc(C)c(NC(=O)CSc2c(C)cnc3c2c(=O)n(C)c(=O)n3C)c1 | -2% | nt | nt | nt | nt | nt
O=C(CCl)N(Cc1cc(=O)[nH]c2ccccc12)c1ccccc1 | 0% | nt | -17% | -25% | 13µM* | -18%
COc1cccc(/C=N/n2c(N)nc3ccccc32)c1OC | 12µM* | ? | ? | ? | ? | 5%
Cc1cc(C(=O)Nc2ccc(Cl)cc2)c(C)n1Cc1cccs1 | 0.6µM* | nt | 0.71µM* | 0.32µM* | ? | 2.3µM*
COC1=C/C(=C/c2c(N)n3nc(-c4ccc(C)cc4)sc3nc2=O)C=CC1=O | 15µM* | ? | 19% | 28% | ? | ?
Cc1ccc(C(=O)NCC(=O)OCc2cccc(Br)c2)cc1 | -2% | nt | -4% | -6% | 6% | 2%
N#Cc1ccc(NC(=O)CNc2cc(S(=O)(=O)N3CCOCC3)ccc2NCC2CCCO2)cc1 (stereo not given) | -5% | -6% | -1% | 1% | 8.2µM* | -2%
Cc1ccc(N2CCN(C(=O)c3ccc(Nc4nc5ccccc5n5nnnc45)cc3)CC2)c(C)c1 | 2% | 6% | nt | nt | nt | nt
CN(Cc1ccc(-n2cccn2)cc1)C(=O)c1cnn2c1NC(c1ccco1)CC2C(F)(F)F (stereo not given) | 14% | -45% | -3% | -45% | 10µM* | -16%
Cc1cc2c(c(=O)o1)C(c1ccc([N+](=O)[O-])o1)C(C#N)=C(N)O2 (stereo not given) | 4% | nt | -2% | 8% | ? | 1%
COc1cc(/C=N/NC(=O)CSc2cc(C)c(Br)cc2C)ccc1O | -10% | -3% | 2% | -2% | 16µM* | -13%
C(=N\Nc1ccc2nncn2n1)/c1ccccn1 | -3% | nt | -1% | -2% | 5.8µM* | ?
CCOc1ccc(NC(=O)CN(c2ccc([N+](=O)[O-])cc2)S(=O)(=O)c2ccccc2)cc1 | 0% | -13% | -8% | -5% | 10µM* | -7%
